FMDV RLuc: Primary qHTS Assay for Foot and Mouth Disease Virus Antivirals against NCGC Sytravon and CBC Compound Libraries: Renilla Luciferase Signal; FMDV replicon cells, Renilla luciferase signal; Potency, µM (top dose mostly 57.5 µM), for the others: at the top dose activity change, negative = inhibition, most hits filed as inhibitors; 0.32% of 120,000 active; AID 1745857, 2022; further: nearly all actives have a fitted effect of over 55% in size
FMDV antiviral: Primary qHTS Assay for Foot and Mouth Disease Virus Antivirals against NCGC Sytravon and CBC Compound Libraries: Firefly Luciferase Signal | 0.23% of 120,000 active | AID 1745856, 2022 | FMDV antiviral cell assay, firefly luciferase signal | Potency, µM (top dose mostly 57.5 µM), for the others: at the top dose activity change, negative = inhibition, usual class: inhibitors; further: nearly all actives have a fitted effect of over 60% in size
An asterisk follows results filed as active; ? = inconclusive. Rows were chosen to be rich in hits. Some 0.4% of all compounds tested hit in one or more screens of this group. The call rests on the fitted dose curve. On the % scale 0 is the no-effect control and ±100 the full control effect; potency means the concentration at half of the fitted maximal effect.

SMILES	FMDV RLuc	FMDV antiviral
CCOC(=O)c1c(NC(=O)C(CC)Oc2ccccc2)sc(C)c1C (centres undefined)	-1%	-5%
Cn1nc(C(=O)OCC(=O)NCC2CCCO2)c2ccccc2c1=O (centres undefined)	-9%	0%
O=[N+]([O-])c1cccc(CON=C2CCC3(CC2)OCCO3)c1	-8%	2µM*
Cn1nc(CC(=O)Nc2ccc(F)cc2Cl)c2ccccc2c1=O	7.1µM*	?
CNS(=O)(=O)c1ccc(C)c(C(=O)N2CCCC(c3nc4ccccc4[nH]3)C2)c1 (centres undefined)	2%	4%
O=C(NC(C1CC1)C1CC1)c1n[nH]c(=O)c2ccccc12	-2%	9%
O=C1CC(c2ccc(Cl)cc2)CC2=C1C=Nc1ccccc1N2 (centres undefined)	-9%	0%
O=C(NCC(c1cccs1)N1CCCCC1)c1cc2ccccc2oc1=O (centres undefined)	8%	157%
CCCCCCc1ccc(C(=O)Oc2ccc(Cl)cc2)cc1	-7%	-7%
Cc1ccc(CN(Cc2cc(=O)n3[nH]c(-c4cccc(C)c4)cc3n2)CC(C)C)cc1	25µM*	?
CC(C)c1ccc(C(=O)Cn2cnc3c2c(=O)n(C)c(=O)n3C)cc1	1%	7%
CCC(C)c1ccc(NC(=O)COc2ncnc3ccccc23)cc1 (centres undefined)	1%	0%
CCNC(=O)NC(=O)C(C)OC(=O)c1cc(-c2cccs2)nc2ccccc12 (centres undefined)	15%	25%
Cc1ccc(C)c(N2CCN(C(=O)C3CCN(c4nnc(-n5c(C)ccc5C)s4)CC3)CC2)c1	11µM*	?
CC(C)n1ncc2cc(NC(=O)c3cc(S(=O)(=O)N4CCCCC4)ccc3N3CCCC3)cnc21	1%	-15%
N#Cc1cccc(C(=O)Nc2ccc(Cl)c(C(F)(F)F)c2)c1	-2%	2%
COc1ccc(C(=O)Nc2ccc3oc(C)nc3c2)cc1	?	10%
CC(C)Oc1cccc(Cn2cnc3c2c(=O)n(C)c(=O)n3C)c1	3.5µM*	3.5µM*
CCOCCCNc1ncnc2onc(C)c12	-5%	-6%
COc1ccc(N(Cc2cc(CN3CCOCC3)cs2)S(=O)(=O)c2cc(C)cc(C)c2)cc1	-1%	25µM*
CC(=O)c1c(C)[nH]c(C(=O)C(C)Sc2ccccc2Br)c1C (centres undefined)	0%	25µM*
Cn1c(=O)c2c(ncn2CCC(=O)Nc2ccccc2C(=O)c2ccccc2)n(C)c1=O	5%	19%
Cn1nc(CC(=O)Nc2ccc(Cl)cc2Cl)c2ccccc2c1=O	3.2µM*	?
Cc1cc(C)cc(NC(=O)C2CCN(c3nnc(-n4c(C)ccc4C)s3)CC2)c1	-3%	22%
N#CC1(NC(=O)CNc2cc(F)cc(F)c2)CCCC1	12%	10%
SMILES	FMDV RLuc	FMDV antiviral
CCN1CCN(c2oc(-c3ccc(F)cc3)nc2C#N)CC1	3%	22%
Cc1oc2cc(OCc3ccc(F)cc3)ccc2c(=O)c1Oc1ccccc1	-7%	13%
O=C(c1ccccc1)N1CC=C(c2c[nH]c3ccccc23)CC1	-7%	22%
COc1ccc(-c2ccn[nH]2)cc1	4%	151%
CCc1ccc(NC(=O)c2sc3nc4c(cc3c2N)CN(C(C)C)CC4)cc1	25µM*	0%
COc1ccc(Cc2nnc3n2N(C(C)=O)C(c2ccc(Cl)c(Cl)c2)=C(C(C)=O)S3)cc1	1%	2%
CCOC(=O)C1C(=O)C=C(/C=C/c2ccco2)CC1c1ccccc1 (centres undefined)	-1%	5%
CCc1ccc(C(=O)Nc2ccc3oc(C)nc3c2)cc1	10µM*	-18%
COc1ccc2cc(C(=O)N3CCN(S(=O)(=O)c4ccc(C)cc4)CC3)c(C)nc2c1	-21%	-8%
c1ccc(Nc2ccc(-c3ccc(Nc4ccccc4)cc3)cc2)cc1	7%	17%
CCC(C)c1ccc(-c2csc(NC(=O)c3cnc4c(c3)c(=O)n(C)c(=O)n4C)n2)cc1 (centres undefined)	-8%	119%
CCCC(=O)N1CCN(S(=O)(=O)c2cc3c(cc2Cl)NC(=O)CO3)CC1	20%	0%
CCOc1ccc(CN2CCN(c3ncnc4sccc34)CC2)cc1	0.89µM*	1.1µM*
COc1ccc2cc(/C=C(/C#N)c3nc4ccccc4[nH]3)ccc2c1	10µM*	225%
CSc1nnc(-c2ccccc2NC(=O)c2cccc(S(=O)(=O)N3CCCCCC3)c2)o1	4%	3%
CC(=O)c1ccc(C(=O)NC(C)c2ccc(OC(F)F)cc2)s1 (centres undefined)	-6%	44%
Cc1cccc(NC(=O)CSc2nc3ccc(NC(=O)COc4ccccc4C)cc3s2)c1	5µM*	?
Cc1nc2cc(-c3cccc(F)c3)nn2c(C)c1CCC(=O)Nc1ccc(F)c(Cl)c1	-2%	2.2µM*
CCCCNc1nc(-c2ccc(S(C)(=O)=O)cc2)cs1	?	49%
Nc1nccnc1C(=O)NCc1ccc(OCc2cccc(F)c2)cc1	11µM*	?
CCOC(=O)N1CCc2c(sc(NCc3ccc(OCC)cc3)c2C(=O)Nc2ccc(OC)cc2OC)C1	24%	25µM*
COc1ccccc1Nc1nc2ccccc2nc1NS(=O)(=O)c1ccc(Cl)s1	2%	1%
COc1cc(CN(C(=O)COc2ccc(C)cc2)c2ccccn2)cc(OC)c1OC	34%	40%
COc1cc(C2CC(=O)Nc3c2sc(C(=O)O)c3-c2ccc(F)cc2)cc(OC)c1OC (centres undefined)	0%	-3%
O=C(O)c1cc([N+](=O)[O-])ccc1OC(F)F	0%	6%
SMILES	FMDV RLuc	FMDV antiviral
N#Cc1ccc(-c2ccc3c(c2)OCO3)nc1SCC(=O)Nc1ccccc1Cl	-4%	5%
O=Cc1ccc(OCc2ccc(I)cc2)c(Cl)c1	4%	226%
Clc1ccc(Cl)c(-c2ccc(CNCC3CCNCC3)o2)c1	28µM*	32µM*
COc1ccc(-c2nc(CNS(=O)(=O)c3ccc(F)cc3)cs2)cc1	-5%	-5%
Cc1nsc(N)c1C(=O)OCc1csc(-c2ccccc2)n1	1.8µM*	-13%
Oc1ccc(-c2nc(-c3cc(F)ccc3F)cs2)cc1	13%	39%
NC(=O)CCS(=O)(=O)CCN1CCCC1c1cccc(F)c1 (centres undefined)	-4%	3%
Nc1nccnc1C(=O)NCc1ccc(CN2CCCCC2)cc1	0%	0%
O=S(=O)(Nc1cccc2cccnc12)c1ccc(F)cc1	22µM*	?
CNc1snc(C)c1C(=O)OCc1csc(-c2ccc(F)cc2)n1	0.71µM*	?
O=C(/C=C/c1cccc(O)c1)c1cccc(Br)c1	31%	62%
CC1OC(OC2C(O)CC(OC3C(O)CC(OC4CCC5(C)C(CC[C@@H]6[C@@H]5CCC5(C)C(C7=CC(=O)OC7)CCC65O)C4)OC3C)OC2C)CC(O)C1O (some centres undefined)	0.56µM*	0.25µM*
Cc1c(Oc2ccc(C#N)c(C#N)c2)cccc1Oc1ccc(C#N)c(C#N)c1	2.5µM*	2.2µM*
Cc1cc(C)c(NC(=O)CSc2ncnc3ccccc23)c(C)c1	-14%	0%
COc1ccc(CCNC(=O)c2c(O)nc3c(C)cccn3c2=O)cc1OC	-13%	-18%
N#Cc1cc(C(=O)c2cc(F)ccc2O)cn(C2CCCCC2)c1=O	62%	0%
Nc1nccnc1C(=O)NCc1ccc(O)cc1	18%	13%
N#Cc1ccc(Oc2ccccc2Oc2ccc(C#N)c(C#N)c2)cc1C#N	15%	23%
Cc1ncc(-c2ccc(S(=O)(=O)Nc3ccc(C)c(F)c3)cc2)o1	284%	-7%
C=CCNc1nc2c(c(=O)n(C)c(=O)n2C)n1Cc1ccc(Cl)cc1	13µM*	14µM*
CCN(CC)c1ccc(NC(=O)c2sc3nc4c(cc3c2N)CN(C)CC4)cc1	4%	23%
O=C(N1CCN(c2nc(-c3ccccc3)c3ccccc3n2)CC1)C(F)(F)F	-9%	-2%

Screening results: PubChem BioAssay, National Center for Advancing Translational Sciences (NCATS)
